Screening results deposited in PubChem BioAssay by National Center for Advancing Translational Sciences (NCATS).
In the library only some 7.4% were active in any assay of this set; here they are far more common.
NPC1 prom act: activates the NPC1 promoter | Potency, µM (doses to about 9.22 µM), for the others: top-dose activation, hits mostly activators | Huh7 NPC1 promoter luciferase reporter, 24 h | AID 485313 | 2.4% of 320,000 active; also: % of control where 0% means no effect; nearly all actives have a fitted effect of over 60% in size
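Huh7 cells stably carrying NPC1 promoter–luciferase, plated in Opti-MEM with 10% FBS for 2 h, were exposed to compound in DMSO for 24 h at 37 °C; luciferase reagent was added for 10 min and luminescence read.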
SMN2 splice up: increases expression of the SMN2 splice variant. HEK293 SMN2-luciferase splicing reporter, luminescence, 30-36 h. Potency, µM (series often up to 46.1 µM), for inactives: at the top dose activity change, positive = activation, usual class: activators. 2.8% of 210,000 active. AID 1458; also: % of control where 0% means no effect; nearly all actives have a fitted effect of over 55% in size
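HEK293 cells carry an SMN2 […]–luciferase reporter in which exon 7 inclusion puts luciferase in frame. Cells were plated 10-12 h before compound addition, then incubated 30-36 h at 37C. ONE-Glo luminescence was read; sodium butyrate at 4.5 mM final served as control.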
ELG1 genotoxic: inducers of genotoxicity in HEK293T ELG1-luciferase cells. AID 504466. 1.3% of 330,000 active. Potency, µM (doses to about 46 µM), without a hit: at the top dose activity change, positive = activation, most hits filed as activators. HEK293T ELG1-luciferase reporter, luminescence, 16 h; also: % of control where 0% means no effect; nearly all actives have a fitted effect of over 60% in size
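Screening used a luciferase reporter fused to human ELG1 in HEK293T cells. Luminescence was read on a CCD plate imager after 16 hr exposure and 30 min ONE-Glo incubation.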
FLuc modulator: inhibits or activates purified firefly luciferase, miR-21 counter-screen. AID 588342. P08659. 6.9% of 360,000 active. purified FLuc, Km substrates, luminescence inhibition. Potency, µM (titrated, usually from 57.5 µM), inactives show at the highest dose activity change, negative = inhibition, actives largely listed as inhibitors;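 also: plate controls were vehicle for no effect and reference inhibitor for full effect; nearly all actives have a fitted effect of over 55% in size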
Target sequence (P08659 whole entry, looked up): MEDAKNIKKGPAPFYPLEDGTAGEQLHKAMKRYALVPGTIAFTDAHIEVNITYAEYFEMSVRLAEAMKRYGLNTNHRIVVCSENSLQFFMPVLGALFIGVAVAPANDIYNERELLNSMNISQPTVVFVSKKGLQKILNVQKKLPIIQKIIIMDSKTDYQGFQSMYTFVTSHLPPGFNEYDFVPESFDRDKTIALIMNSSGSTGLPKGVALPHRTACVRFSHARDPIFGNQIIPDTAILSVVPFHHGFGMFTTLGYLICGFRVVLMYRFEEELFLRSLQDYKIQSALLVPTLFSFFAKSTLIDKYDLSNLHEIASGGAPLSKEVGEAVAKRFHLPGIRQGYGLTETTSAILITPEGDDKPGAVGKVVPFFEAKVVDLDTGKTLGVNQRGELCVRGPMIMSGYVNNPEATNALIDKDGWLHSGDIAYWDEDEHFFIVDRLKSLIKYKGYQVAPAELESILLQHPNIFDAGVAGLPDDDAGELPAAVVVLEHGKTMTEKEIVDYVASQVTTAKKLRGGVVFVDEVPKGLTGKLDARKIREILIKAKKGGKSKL
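Purified P. pyralis luciferase, 10 nM final, with Km-level 10 uM D-luciferin and 10 uM ATP in 50 mM Tris acetate pH 7.5, 10 mM Mg acetate, 0.01% Tween-20, 0.05% BSA; 6-point qHTS titration about 60 µM downward; luminescence read.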
Rab9 prom act: Rab9 promoter activation; Huh7 Rab9 promoter-luciferase reporter, luminescence, 24 h; Potency, µM (highest dose often 9.22 µM), for inactives: top-dose activation, negative = inhibition, hits mostly activators; 2.8% of 320,000 active; AID 485297; also: % of control where 0% means no effect; nearly all actives have a fitted effect of over 60% in size
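Using Huh7 cells stably transfected with Rab9 promoter–luciferase, compounds were incubated 24 h at 37 °C, 5% CO2; luciferase luminescence was read 10 min after reagent addition.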
An asterisk follows results filed as active; ? = inconclusive; · = no result shown; [ ] = another dose, or the depositor's remark. Calls follow the shape of the dose curve; as a rule, active = well fitted curve in the direction sought with a large enough effect; inconclusive = small, poorly fitted or top-dose-only effect, or another doubt; inactive = no such curve, though single readings can be large; an effect the other way counts as inactive or inconclusive. Potency is read from the fitted curve at half-maximal effect.

SMILES | NPC1 prom act | SMN2 splice up | ELG1 genotoxic | FLuc modulator | Rab9 prom act
CCN=c1scc(-c2ccc(F)cc2)n1/N=C/c1ccccn1 | 2.51µM* | 12.6µM* | 10.3µM* | 9.53µM* | 3.16µM*
O=C(Nc1ccc2ccccc2c1)c1cccnc1 | 3.98µM* | ? | ? | 9.53µM* | 1.41µM*
CCCCCc1ccc(-c2ccc(/C=C/C(N)=O)cc2)nc1 | ? | -1.4% | 15.6% | 4.78µM* | ?
CCCCOc1ccc(-c2cc(C(=O)NNC(=S)NCC)c3ccccc3n2)cc1 | ? | 3.16µM* | ? | 0.0757µM* | ?
COc1cc(CNC(=O)c2cccc(COc3ccc(Cl)cc3)c2)cc(OC)c1 | 0.708µM* | 2.51µM* | ? | 10.7µM* | 0.224µM*
CCN1CCN(C(=O)c2ccc(CSc3ccc(C)cc3)cc2)CC1 | 0.8% | -43.3% | -8.0% | -11.1% | -5.6%
Cc1c(NC(=O)c2cccc(NC(=O)COc3ccccc3C#N)c2)c(=O)n(-c2ccccc2)n1C | 2.24µM* | · | -3.3% | 1.35µM* | 3.98µM*
CCOc1ccc(C(=O)Nc2ccc3oc(-c4ccc(C)cc4C)nc3c2)cc1Br | · | 22.1% | · | 5.9% | ·
COc1cccc(OCc2nc3ccccc3[nH]2)c1 | 3.16µM* | 12.6µM* | ? | 6.75µM* | 3.55µM*
O=C(CSc1nc2c(cnn2-c2ccc(F)cc2)c(=O)[nH]1)Nc1ccccc1C(F)(F)F | · | -0.8% | · | -17.4% | ·
Cc1ccc(NC(=O)C(=S)NCc2ccco2)cc1 | ? | 17.2% | ? | 6.01µM* | 2.82µM*
CCN(Cc1ccccc1)C(=O)c1cc2c(s1)-c1c(C)cccc1OC2 | · | 7.4% | · | -4.3% | ·
O=C(COC(=O)Cc1ccccc1F)Nc1ccc2c(c1)OCO2 | -2.5% | 10.0% | -2.2% | ? | 0.5%
O=C(/C=C/c1ccc(Cl)cc1Cl)c1nc2ccccc2[nH]1 | 0.4% | -28.8% | 2.4% | 0.239µM* | 0.1%
CC(=O)NCCNc1ccc([N+](=O)[O-])cn1 | -1.1% | 13.2% | -0.2% | 2.8% | 1.3%
COc1ccc(CN(C)Cc2c(O)ccc3cc(Br)ccc23)cc1OC | -2.6% | · | 7.7% | ? | -2.0%
CN(C)S(=O)(=O)c1cccc(C(=O)Nc2ccc3c(c2)CCC3)c1 | 1.26µM* | · | 3.98µM* | 1.69µM* | 0.631µM*
CCCCn1c(N)c(N(CC)C(=O)c2cc(S(=O)(=O)N3CCCCCC3)ccc2OC)c(=O)[nH]c1=O | -8.7% | · | 1.6% | -1.1% | -1.8%
O=c1c2ccccc2oc2ccc(Oc3ccccc3)cc12 | 2.82µM* | · | ? | 4.26µM* | 1.78µM*
COc1ccc(-c2cc3ncc(C(C)=O)c(C)n3n2)cc1 | 2.24µM* | 11.2µM* | ? | ? | 1.26µM*
Cc1cc(-c2csc(NC(=O)C3=COCCO3)n2)c(C)n1C | 9.6% | · | 0.8% | -13.4% | 17.3%
O=C1Cc2c([nH]c3ccc(Br)cc23)-c2ccccc2N1 | 0.517µM* | 11.2µM* | · | · | 0.366µM*
CCOc1ccc(S(=O)(=O)N2CCC(C(=O)N3CCc4ccccc4C3)CC2)cc1 | -1.0% | · | -8.1% | -1.7% | -6.2%
Cc1nc(N)sc1C(=O)N/N=C/c1c[nH]c2ccccc12 | 25.2% | 14.5% | 8.2µM* | 19µM* | 0.3%
CCOc1ccc(NC(=O)c2ccc(NC(=O)Cc3n[nH]c(=O)c4ccccc34)cc2)cc1 | 2.5% | · | 9.2µM* | -17.2% | -0.7%
SMILES | NPC1 prom act | SMN2 splice up | ELG1 genotoxic | FLuc modulator | Rab9 prom act
COc1ccccc1NC(=O)NC1(C(=O)N2CCCCC2)CCCCC1 | -1.1% | · | 0.7% | -0.2% | -7.1%
Cc1cc(C)c(-c2csc(NC(=O)C3=COCCO3)n2)c(C)c1 | -2.0% | · | ? | -0.8% | -5.4%
CC[n+]1ccccc1/C=C/c1ccc(N(C)C)cc1 | -40.2% | -54.5% | -2.1% | -10.3% | -33.6%
COc1ccc(CCNC(=O)COC(=O)c2cc(S(=O)(=O)N3CCCC3)ccc2O)cc1 | 1.5% | · | 1.0% | -14.5% | ?
O=S(=O)(NCCc1csc2nc(-c3ccccc3)nn12)c1ccc(Oc2ccccc2)cc1 | · | · | · | -15.0% | ·
CN1CCCC1CCNc1ccc2oc3ccccc3c(=O)c2c1 (configuration not stated) | 17.5% | · | ? | 4.78µM* | -3.7%
COc1ccccc1CC(=O)NCc1csc(-c2cccs2)n1 | ? | · | 16.1% | 16.9µM* | ?
